Drawing on PubChem BioAssay (Tox21), this text covers Potency and outcome for 36 compounds.

Values joined by “and” are separate entries in the source; they are usually repeats but may differ in a detail not shown here. Equal entries are not always repeated. Inconclusive results are not listed. Where a call stands in place of a potency, no number is given. The source holds several records for some structures; these can differ, active in one and inactive in another. Active and inactive are the calls of the source. Unless noted, the call rests on the fitted dose curve; in most records, active means well fitted curve in the direction sought with a large enough effect in the repeat runs; inconclusive means weak or mixed curves; inactive means no such curve, though single readings can be large; an effect the other way counts as inactive or inconclusive. Residues, ends and D or L forms follow the SMILES beside them.

In the first experiment the target is Retinoic acid receptor RXR-alpha (Homo sapiens) (UniProt P19793). The experiment is described as follows: qHTS assay to identify small molecule agonists of the RXR signaling pathway (AID 1159527; calls by dose curve; further: nearly all actives have a fitted effect of over 35% in size; further: potency means the concentration at half of the fitted maximal effect). To be noted: HEK293T RXRa-UAS-bla, beta-lactamase ratio, 16 h; series mostly up to 76.8 µM. In short, it runs like this: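 Agonist-mode beta-lactamase reporter assay: HEK 293T RXR-alpha-UAS-bla cells treated 16 hr at 37 C with compounds, 9-cis retinoic acid as positive control. LiveBLAzer FRET substrate, 405 nm excitation, 460/530 nm emission.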
Sequence of Retinoic acid receptor RXR-alpha (Homo sapiens) (P19793 whole entry, looked up): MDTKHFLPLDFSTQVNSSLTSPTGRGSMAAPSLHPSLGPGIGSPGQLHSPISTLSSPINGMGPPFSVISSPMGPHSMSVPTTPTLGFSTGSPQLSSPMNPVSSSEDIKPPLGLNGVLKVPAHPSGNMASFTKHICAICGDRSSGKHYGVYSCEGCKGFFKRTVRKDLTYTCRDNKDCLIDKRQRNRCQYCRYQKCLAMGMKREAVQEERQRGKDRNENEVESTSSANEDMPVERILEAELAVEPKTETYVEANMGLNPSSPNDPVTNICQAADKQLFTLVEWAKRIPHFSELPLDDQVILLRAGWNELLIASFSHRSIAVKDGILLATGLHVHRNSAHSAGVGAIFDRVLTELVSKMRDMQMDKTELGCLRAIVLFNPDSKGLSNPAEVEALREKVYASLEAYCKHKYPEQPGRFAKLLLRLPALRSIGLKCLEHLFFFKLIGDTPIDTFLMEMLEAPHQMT
On the technique in general: Quantitative high-throughput screening tests each substance at several concentrations.
Turning to `CCCCCCCCCCCCCCCC(=O)O`, the Potency result is “inactive”.
Turning to `C/C=C/c1ccc(OC)cc1`, the Potency result is “inactive”.
On the same count and under the same terms, then `C1N2CN3CN1CN(C2)C3`, with “inactive”; and `O=c1cc[nH]c(=S)[nH]1`, with 493 nM (active) and inactive; and `CCCN(CCC)S(=O)(=O)c1ccc(C(=O)O)cc1`, with “inactive”.
On the same count and under the same terms, then `CCCCC1C(=O)N(c2ccccc2)N(c2ccccc2)C1=O`, with “inactive”.
Regarding `CCCC(O)C(CC)CO` (stereo not given), the Potency entry is “inactive”.
Same read-out and setting: the result for `O=S(=O)(O)NC1CCCCC1` reads “inactive”; that for `O=C(O)CS`, “inactive”.
Same read-out and setting: the result for `CCCNC(=O)NS(=O)(=O)c1ccc(Cl)cc1` reads “inactive”.
Still for that read-out and setting: the result for `CCCCC(CC)COC(=O)/C=C/c1ccc(OC)cc1` (stereo not given) reads “inactive”.
Consider `O=C(O)c1cccc([N+](=O)[O-])c1`, for which the Potency entry is “inactive”.
For the compound `CC(C)[C@@H]1CC[C@@H](C)C[C@H]1O`, the Potency entry is “inactive”.
Still for that read-out and setting: then `O=C(O)c1[nH]n(-c2ccc(S(=O)(=O)O)cc2)c(=O)c1N=Nc1ccc(S(=O)(=O)O)cc1`, with “inactive”; and `O=C(O)c1cc(N=Nc2ccc(S(=O)(=O)Nc3ccccn3)cc2)ccc1O`, with “inactive”; and `CC(=O)OCC(COC(C)=O)OC(C)=O`, with “inactive”.
Same read-out and setting: then `Nc1ccc(S(=O)(=O)Nc2nccs2)cc1`, with 19.6 µM (active) and inactive; and `O=C(c1ccccc1)C(O)c1ccccc1` (stereo not given), with “inactive and 38.9 µM (active)”.
On the same count and under the same terms, the result for `COC(=O)[C@H](Cc1ccccc1)NC(=O)[C@@H](N)CC(=O)O` (H-Asp-Phe-OMe) reads “inactive”; that for `NNC(=O)c1ccncc1`, “inactive”.
On to `NC(=O)c1cnccn1`, for which the Potency entry was “inactive”.
Still for that read-out and setting: then `O=C(O)/C=C\C(=O)O`, with “inactive”; and `NC(=O)NC1NC(=O)NC1=O` (stereo not given), with “inactive”.
Same read-out and setting: then `Cc1cc(=O)[nH]c(=S)[nH]1`, with “inactive”; and `O=NO`, with “inactive”.
The same measure, in the same setting: the result for `CCCCOC(=O)CC(CC(=O)OCCCC)(OC(C)=O)C(=O)OCCCC` reads “inactive”; that for `Nc1ccc(S(=O)(=O)c2ccc(N)cc2)cc1`, “inactive”.
Consider `Cc1noc(NS(=O)(=O)c2ccc(N)cc2)c1C`, for which the Potency entry was “inactive”.
Still for that read-out and setting: then `CC(=O)NS(=O)(=O)c1ccc(N)cc1`, with “inactive”; and `COc1ccc2[nH]cc(CCNC(C)=O)c2c1`, with “inactive”; and `c1ccc2[nH]ccc2c1`, with “inactive”.
On the same count and under the same terms, then `NC(N)=O`, with “inactive”.
Take `Cc1cn([C@H]2C[C@H](N=[N+]=[N-])[C@@H](CO)O2)c(=O)[nH]c1=O`: the Potency result is “inactive”.
Same read-out and setting: the result for `O=C(O)CCCCC(=O)O` reads “inactive”.
Still for that read-out and setting: then `O=C1NC(=O)c2ccccc21`, with “inactive”.
As to `Cc1ccc(O)cc1`, the Potency entry is “inactive”.

Tested on in another experiment: not listed separately
The experiment is described as follows: qHTS assay to identify small molecule agonists of the RXR signaling pathway - cell viability counter screen (AID 1159529). Further: nearly all actives have a fitted effect of over 50% in size. Further: potency means the concentration at half of the fitted maximal effect. The settings on record: RXR-alpha-bla HEK293T viability, CellTiter-Glo, 16 h; series mostly up to 76.8 µM. In a few lines:
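CellTiter-Glo luminescence gave viability in the wells also read for beta-lactamase. Cells (RXR-alpha-UAS-bla HEK 293T, 2% charcoal-stripped FBS medium) had 5 hr plating, then 16 hr compound exposure at 37 C; tetraoctyl ammonium bromide served as positive control.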
For `CCCCCCCCCCCCCCCC(=O)O`, the Potency entry was “inactive”.
On the same count and under the same terms, the result for `C/C=C/c1ccc(OC)cc1` reads “inactive”; that for `C1N2CN3CN1CN(C2)C3`, “inactive”; that for `O=c1cc[nH]c(=S)[nH]1`, “inactive”.
In the case of `CCCN(CCC)S(=O)(=O)c1ccc(C(=O)O)cc1`, the Potency entry was “inactive”.
`CCCCC1C(=O)N(c2ccccc2)N(c2ccccc2)C1=O`: the Potency result was “inactive”.
As to `CCCC(O)C(CC)CO` (stereo not given), the Potency result is “inactive”.
Still for that read-out and setting: then `O=S(=O)(O)NC1CCCCC1`, with “inactive”.
Same read-out and setting: then `O=C(O)CS`, with “inactive”; and `CCCNC(=O)NS(=O)(=O)c1ccc(Cl)cc1`, with “inactive”; and `CCCCC(CC)COC(=O)/C=C/c1ccc(OC)cc1` (stereo not given), with “inactive”.
The same measure, in the same setting: the result for `O=C(O)c1cccc([N+](=O)[O-])c1` reads “inactive”; that for `CC(C)[C@@H]1CC[C@@H](C)C[C@H]1O`, “inactive”; that for `O=C(O)c1[nH]n(-c2ccc(S(=O)(=O)O)cc2)c(=O)c1N=Nc1ccc(S(=O)(=O)O)cc1`, “inactive”.
For the compound `O=C(O)c1cc(N=Nc2ccc(S(=O)(=O)Nc3ccccn3)cc2)ccc1O`, the Potency entry was “inactive”.
Still for that read-out and setting: the result for `CC(=O)OCC(COC(C)=O)OC(C)=O` reads “inactive”; that for `Nc1ccc(S(=O)(=O)Nc2nccs2)cc1`, “inactive”.
Still for that read-out and setting: the result for `O=C(c1ccccc1)C(O)c1ccccc1` (stereo not given) reads “inactive”.
As to `COC(=O)[C@H](Cc1ccccc1)NC(=O)[C@@H](N)CC(=O)O` (H-Asp-Phe-OMe), the Potency result was “inactive”.
The same measure, in the same setting: the result for `NNC(=O)c1ccncc1` reads “inactive”; that for `NC(=O)c1cnccn1`, “inactive”; that for `O=C(O)/C=C\C(=O)O`, “inactive”.
The same measure, in the same setting: the result for `NC(=O)NC1NC(=O)NC1=O` (stereo not given) reads “inactive”; that for `Cc1cc(=O)[nH]c(=S)[nH]1`, “inactive”; that for `O=NO`, “inactive”.
As for `CCCCOC(=O)CC(CC(=O)OCCCC)(OC(C)=O)C(=O)OCCCC`, the Potency entry was “inactive”.
On the same count and under the same terms, then `Nc1ccc(S(=O)(=O)c2ccc(N)cc2)cc1`, with “inactive”.
Same read-out and setting: then `Cc1noc(NS(=O)(=O)c2ccc(N)cc2)c1C`, with “inactive”.
The same measure, in the same setting: then `CC(=O)NS(=O)(=O)c1ccc(N)cc1`, with “inactive”; and `COc1ccc2[nH]cc(CCNC(C)=O)c2c1`, with “inactive”; and `c1ccc2[nH]ccc2c1`, with 48.2 µM (active) and inactive.
Take `NC(N)=O`: the Potency entry was “inactive”.
Same read-out and setting: the result for `Cc1cn([C@H]2C[C@H](N=[N+]=[N-])[C@@H](CO)O2)c(=O)[nH]c1=O` reads “inactive”; that for `O=C(O)CCCCC(=O)O`, “inactive”; that for `O=C1NC(=O)c2ccccc21`, “inactive”.
Same read-out and setting: the result for `Cc1ccc(O)cc1` reads “inactive”.

Tested on in a further experiment: not listed separately
The experiment is described as follows: qHTS assay to identify small molecule antagonists of the retinoid acid receptor (RAR) signaling pathway - cell viability counter screen (AID 1159551). Further: nearly all actives have a fitted effect of over 35% in size. To be noted: C3RL4 cells viability, ATP luminescence (CellTiter-Glo), 6 h; series mostly up to 92.4 µM. In short, it runs like this: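 Cytotoxicity counter screen in C3RL4 cells: 6 h compound exposure with 1 uM retinol (final), viability from cellular ATP by luminescence.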
Turning to `CCCCCCCCCCCCCCCC(=O)O`, the compound was called inactive.
On the same count and under the same terms, then `C1N2CN3CN1CN(C2)C3`, with “inactive”.
On the same count and under the same terms, the result for `O=c1cc[nH]c(=S)[nH]1` reads “inactive”.
Same read-out and setting: then `CCCN(CCC)S(=O)(=O)c1ccc(C(=O)O)cc1`, with “inactive”; and `CCCCC1C(=O)N(c2ccccc2)N(c2ccccc2)C1=O`, with “inactive”; and `CCCC(O)C(CC)CO` (stereo not given), with “inactive”.
In the case of `O=S(=O)(O)NC1CCCCC1`, the outcome was inactive.
On the same count and under the same terms, then `O=C(O)CS`, with “inactive”.
Same read-out and setting: then `CCCNC(=O)NS(=O)(=O)c1ccc(Cl)cc1`, with “inactive”.
Same read-out and setting: then `CCCCC(CC)COC(=O)/C=C/c1ccc(OC)cc1` (stereo not given), with “inactive”; and `CC(C)[C@@H]1CC[C@@H](C)C[C@H]1O`, with “inactive”; and `O=C(O)c1[nH]n(-c2ccc(S(=O)(=O)O)cc2)c(=O)c1N=Nc1ccc(S(=O)(=O)O)cc1`, with “inactive”.
With `O=C(O)c1cc(N=Nc2ccc(S(=O)(=O)Nc3ccccn3)cc2)ccc1O`, the result was inactive.
Same read-out and setting: then `CC(=O)OCC(COC(C)=O)OC(C)=O`, with “inactive”; and `Nc1ccc(S(=O)(=O)Nc2nccs2)cc1`, with “inactive”; and `O=C(c1ccccc1)C(O)c1ccccc1` (stereo not given), with “inactive”.
On the same count and under the same terms, the result for `COC(=O)[C@H](Cc1ccccc1)NC(=O)[C@@H](N)CC(=O)O` (H-Asp-Phe-OMe) reads “inactive”; that for `NC(=O)c1cnccn1`, “inactive”.
Regarding `O=NO`, the result was inactive.
On the same count and under the same terms, then `CCCCOC(=O)CC(CC(=O)OCCCC)(OC(C)=O)C(=O)OCCCC`, with “inactive”; and `Nc1ccc(S(=O)(=O)c2ccc(N)cc2)cc1`, with “inactive”.
Still for that read-out and setting: then `Cc1noc(NS(=O)(=O)c2ccc(N)cc2)c1C`, with “inactive”; and `CC(=O)NS(=O)(=O)c1ccc(N)cc1`, with “inactive”; and `COc1ccc2[nH]cc(CCNC(C)=O)c2c1`, with “inactive”.
The same measure, in the same setting: the result for `c1ccc2[nH]ccc2c1` reads “inactive”; that for `Cc1cn([C@H]2C[C@H](N=[N+]=[N-])[C@@H](CO)O2)c(=O)[nH]c1=O`, “inactive”.
Turning to `O=C(O)CCCCC(=O)O`, the result was inactive.
Same read-out and setting: then `Cc1ccc(O)cc1`, with “inactive”.
